According to PubChem BioAssay (NCATS):
“And” between values parts separate entries of the source, which are not always exact repeats. Equal values may be shown once. Inconclusive results are not listed. A call without a number means that no potency is given here. Values without a mark were called inactive. The source made the active and inactive calls. Calls follow the shape of the dose curve; as a rule, active = well fitted curve in the direction sought with a large enough effect; inconclusive = small, poorly fitted or top-dose-only effect, or another doubt; inactive = no such curve, though single readings can be large; an effect the other way counts as inactive or inconclusive.

assay: qHTS of pediatric cancer cell lines to identify multiple opportunities for drug repurposing: Primary screen for MG 63 (6-TG R) cells (AID 1347105); details: MG 63 (6-TG R) viability, CellTiter-Glo, 48 h; series mostly up to 46 µM; activity change, negative = cytotoxic: at the top concentration; also: nearly all actives have a fitted effect of over 50% in size
Procedure, shortened: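 500-1,000 cells/well; 5 h pre-incubation 37 °C/5% CO2; compound pinned; 48 h; CellTiter-Glo, 15 min RT; luminescence. MIPE 11-pt from 0.78 nM, NPC 8-pt from 0.59 nM final. Bortezomib 2.3 µM final as positive control.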
Potency is read from the fitted curve at half-maximal effect.

Q: Which “activity change, negative = cytotoxic” value does the source give for CC(C)(S)[C@@H](N)C(=O)O here?
A: The value was 1.28%.

Q: For COc1cc2c(cc1OC)C1CC(=O)C(CC(C)C)CN1CC2 (configuration not stated), which “activity change, negative = cytotoxic” value is on record?
A: Its value is -23.7%.

Q: For NS(=O)(=O)c1cc(C(=O)O)c(NCc2ccco2)cc1Cl, which Potency is on record?
A: The Potency was “inactive”.

Q: With COc1ccccc1N1CCN(CCN(C(=O)C2CCCCC2)c2ccccn2)CC1 as the molecule, how does the “activity change, negative = cytotoxic” value read?
A: The value was -15.4%.

Q: Which Potency does the source give for Cc1cc(=O)oc2cc(O)ccc12 here?
A: Its Potency is “inactive”.

Q: For CNC[C@@H](O)[C@@H](O)[C@H](O)[C@H](O)CO, which “activity change, negative = cytotoxic” value is on record?
A: The value was 3.71%.

Q: For c1cnc2cc3c(cc2n1)C1CNCC3C1, which “activity change, negative = cytotoxic” value is on record?
A: Its value is -7.36%.

Q: Which “activity change, negative = cytotoxic” value does the source give for CCOc1cc(CC(=O)N[C@@H](CC(C)C)c2ccccc2N2CCCCC2)ccc1C(=O)O here?
A: Its value is 5.51%.

Q: With CC1Cc2ccccc2N1NC(=O)c1ccc(Cl)c(S(N)(=O)=O)c1 (configuration not stated) as the molecule, how does the Potency read?
A: Its Potency is “inactive”.

Q: For CCCCC(CC)COC(=O)C(C#N)=C(c1ccccc1)c1ccccc1 (configuration not stated), which “activity change, negative = cytotoxic” value is on record?
A: The value was 6.3%.

Q: With NNc1nncc2ccccc12 as the molecule, how does the Potency read?
A: Its Potency is “inactive”.

Q: Which Potency does the source give for Oc1ccc(OCc2ccccc2)cc1 here?
A: The Potency was “inactive”.

Q: With C[Se]CCC(N)C(=O)O (configuration not stated) as the molecule, how does the “activity change, negative = cytotoxic” value read?
A: The value was -17.1% [at 92.7 µM].

Q: For CCCCCCCCCCCCCCCCCCCCCCO, which “activity change, negative = cytotoxic” value is on record?
A: The value was -6.1%.

Q: With O=C(NOCC1CC1)c1ccc(F)c(F)c1Nc1ccc(I)cc1Cl as the molecule, how does the Potency read?
A: Its Potency is 26.6 µM (active) and 11.8 µM (active).

Q: For CCN(CCO)CCCC(C)Nc1ccnc2cc(Cl)ccc12 (configuration not stated), which activity change, negative = cytotoxic is on record?
A: The activity change, negative = cytotoxic was 6.76% [at 4.84 µM].

Q: With CCN(CC)C(=S)SSC(=S)N(CC)CC as the molecule, how does the Potency read?
A: The Potency was 37.2 nM (active).

Q: For NC(=O)Cc1cccc(C(=O)c2ccccc2)c1N, which Potency is on record?
A: The Potency was “inactive”.

Q: For Cc1ccc(NC(=O)c2ccc(CN3CCN(C)CC3)cc2)cc1Nc1nccc(-c2cccnc2)n1, which Potency is on record?
A: The Potency was “inactive”.

Q: For CN1C(C(=O)Nc2ccccn2)=C(O)c2sccc2S1(=O)=O, which Potency is on record?
A: The Potency was “inactive”.

Q: With Cc1cc2c(s1)Nc1ccccc1N=C2N1CCN(C)CC1 as the molecule, how does the Potency read?
A: Its Potency is “inactive”.

Q: With COc1cc(OC)c(C(=O)CCCN2CCCC2)c(OC)c1 as the molecule, how does the Potency read?
A: The Potency was “inactive”.

Q: For Nc1ccc(S(N)(=O)=O)cc1, which Potency is on record?
A: The Potency was “inactive”.

Q: Which “activity change, negative = cytotoxic” value does the source give for Clc1ccc2c(N3CCN(CCCN4CCN(c5ccnc6cc(Cl)ccc56)CC4)CC3)ccnc2c1 here?
A: Its value is 22.1% [at 16.1 µM].

assay: qHTS of pediatric cancer cell lines to identify multiple opportunities for drug repurposing: Primary screen for control Hh wild type fibroblast cells (AID 1347106); details: Hh wild-type fibroblast viability, CellTiter-Glo luminescence, 48 h; series mostly up to 46 µM; activity change, negative = cytotoxic: at the top concentration; also: nearly all actives have a fitted effect of over 55% in size;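 as to activity change, negative = cytotoxic: a drop in luminescence marks cytotoxicity and a rise apparent proliferation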
Procedure, shortened: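 Cells (500-1,000/well) in growth media were settled 5 h at 37 degrees C, then given compounds for 48 h. Viability was read as CellTiter-Glo luminescence. Primary runs used MIPE at 11 points (0.78 nM-46 µM) and NPC at 8 points (0.59 nM-46 µM); follow-ups used 11 points.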

Q: Which “activity change, negative = cytotoxic” value does the source give for COC(=O)C1=C(C)NC(C)=C(C(=O)OC(C)C)C1c1cccc2nonc12 (configuration not stated) here?
A: Its value is 8.68%.

Q: For CC1(C)NC(=O)N(c2ccc([N+](=O)[O-])c(C(F)(F)F)c2)C1=O, which Potency is on record?
A: Its Potency is “inactive”.

Q: Which “activity change, negative = cytotoxic” value does the source give for CC(C)(S)[C@@H](N)C(=O)O here?
A: Its value is -10.8%.

Q: For Cc1ncc([N+](=O)[O-])n1CC(C)O (configuration not stated), which Potency is on record?
A: Its Potency is “inactive”.

Q: For COc1cc2c(cc1OC)C1CC(=O)C(CC(C)C)CN1CC2 (configuration not stated), which “activity change, negative = cytotoxic” value is on record?
A: Its value is 11.2%.

Q: With NS(=O)(=O)c1cc(C(=O)O)c(NCc2ccco2)cc1Cl as the molecule, how does the Potency read?
A: The Potency was “inactive”.

Q: With COc1ccccc1N1CCN(CCN(C(=O)C2CCCCC2)c2ccccn2)CC1 as the molecule, how does the “activity change, negative = cytotoxic” value read?
A: Its value is -4.26%.

Q: With Cc1cc(=O)oc2cc(O)ccc12 as the molecule, how does the Potency read?
A: Its Potency is “inactive”.

Q: For CNC[C@@H](O)[C@@H](O)[C@H](O)[C@H](O)CO, which “activity change, negative = cytotoxic” value is on record?
A: Its value is -1.43%.

Q: With c1cnc2cc3c(cc2n1)C1CNCC3C1 as the molecule, how does the “activity change, negative = cytotoxic” value read?
A: Its value is -12.6%.

Q: For CCOC(=O)c1c(C)n(C)c2ccc(O)cc12, which Potency is on record?
A: Its Potency is “inactive”.

Q: With CCOc1cc(CC(=O)N[C@@H](CC(C)C)c2ccccc2N2CCCCC2)ccc1C(=O)O as the molecule, how does the “activity change, negative = cytotoxic” value read?
A: The value was 11.7%.

Q: With CC1Cc2ccccc2N1NC(=O)c1ccc(Cl)c(S(N)(=O)=O)c1 (configuration not stated) as the molecule, how does the Potency read?
A: The Potency was “inactive”.

Q: Which “activity change, negative = cytotoxic” value does the source give for O=C(OC1C[C@H]2CC[C@@H](C1)[N+]21CCCC1)C(O)(c1ccccc1)c1ccccc1 (some centres not stated) here?
A: Its value is 14.2%.

Q: For CCCCC(CC)COC(=O)C(C#N)=C(c1ccccc1)c1ccccc1 (configuration not stated), which “activity change, negative = cytotoxic” value is on record?
A: The value was -1.95%.

Q: Which Potency does the source give for NNc1nncc2ccccc12 here?
A: The Potency was “inactive”.

Q: For Oc1ccc(OCc2ccccc2)cc1, which Potency is on record?
A: Its Potency is “inactive”.

Q: With COc1ccc2cc([C@H](C)C(=O)O)ccc2c1 as the molecule, how does the Potency read?
A: Its Potency is “inactive”.

Q: For Nc1ncn([C@H]2C[C@H](O)[C@@H](CO)O2)c(=O)n1, which Potency is on record?
A: Its Potency is “inactive”.

Q: Which Potency does the source give for COc1c2occc2cc2ccc(=O)oc12 here?
A: The Potency was “inactive”.

Q: With C[Se]CCC(N)C(=O)O (configuration not stated) as the molecule, how does the “activity change, negative = cytotoxic” value read?
A: The value was -11.7% [at 92.7 µM].

Q: Which “activity change, negative = cytotoxic” value does the source give for CC1(C)C(=O)N(CCN2CCC(C(=O)c3ccc(F)cc3)CC2)c2ccccc21 here?
A: The value was 5.82%.

Q: Which “activity change, negative = cytotoxic” value does the source give for CCCCCCCCCCCCCCCCCCCCCCO here?
A: The value was -3.79%.

Q: Which Potency does the source give for O=C(NOCC1CC1)c1ccc(F)c(F)c1Nc1ccc(I)cc1Cl here?
A: The Potency was “inactive”.

Q: With Cc1nc2n(c(=O)c1CCN1CCC(c3noc4cc(F)ccc34)CC1)CCCC2 as the molecule, how does the Potency read?
A: Its Potency is “inactive”.

Q: With N=C(N)c1ccc2cc(OC(=O)c3ccc(N=C(N)N)cc3)ccc2c1 as the molecule, how does the Potency read?
A: Its Potency is “inactive”.

Q: With CCN(CCO)CCCC(C)Nc1ccnc2cc(Cl)ccc12 (configuration not stated) as the molecule, how does the Potency read?
A: The Potency was “inactive”.

Q: For CCN(CC)C(=S)SSC(=S)N(CC)CC, which Potency is on record?
A: The Potency was 166 nM (active) and 111 nM (active) and 1.19 µM (active).

Q: For NC(=O)Cc1cccc(C(=O)c2ccccc2)c1N, which Potency is on record?
A: Its Potency is “inactive”.

Q: For Cc1ccc(NC(=O)c2ccc(CN3CCN(C)CC3)cc2)cc1Nc1nccc(-c2cccnc2)n1, which Potency is on record?
A: Its Potency is “inactive”.

Q: Which Potency does the source give for O=C(O)c1cn(-c2ccc(F)cc2)c2cc(N3CCNCC3)c(F)cc2c1=O here?
A: Its Potency is “inactive”.

Q: Which Potency does the source give for CN1C(C(=O)Nc2ccccn2)=C(O)c2sccc2S1(=O)=O here?
A: The Potency was “inactive”.

Q: Which Potency does the source give for Cc1cc2c(s1)Nc1ccccc1N=C2N1CCN(C)CC1 here?
A: The Potency was “inactive”.

Q: With COc1cc(OC)c(C(=O)CCCN2CCCC2)c(OC)c1 as the molecule, how does the Potency read?
A: Its Potency is “inactive”.

Q: For CC1=C(C(=O)O)N2C(=O)[C@@H](NC(=O)[C@H](N)C3=CCC=CC3)[C@H]2SC1, which Potency is on record?
A: The Potency was “inactive”.

Q: For Nc1cc(C(Cl)=C(Cl)Cl)c(S(N)(=O)=O)cc1S(N)(=O)=O, which Potency is on record?
A: Its Potency is “inactive”.

Q: For Nc1ccc(S(N)(=O)=O)cc1, which Potency is on record?
A: The Potency was “inactive”.

Q: For Clc1ccc2c(N3CCN(CCCN4CCN(c5ccnc6cc(Cl)ccc56)CC4)CC3)ccnc2c1, which “activity change, negative = cytotoxic” value is on record?
A: The value was 14.6% [at 16.1 µM].
